This note sets out measurements from PubChem BioAssay (NCATS).

Structures are written as SMILES. Inconclusive results are not listed. The source made the active and inactive calls. The call rests on the fitted dose curve; in most records, active means well fitted curve in the direction sought with a large enough effect; inconclusive means small, poorly fitted or top-dose-only effect, or another doubt; inactive means no such curve, though single readings can be large; an effect the other way counts as inactive or inconclusive. Numbered stars: 1 amine (or outer) side, 2 acyl side, 3 side chain; on linkers, the order of the positions; unused ones are H or OH. Bridge positions count the residues as written; N and C are the ends. Square brackets hold non-standard residues; d marks the D form. Peptide text beside a SMILES is read from it. * marks the point of attachment. ξ: configuration not given here. ΔAla(Z-3-ureido) = NC(=O)N/C=C(\N)C(=O)O; ξDab(CH2SO3H) = NC(CCNCS(=O)(=O)O)C(=O)O; X1 = NC1=NCCC(C(N[*:1])C(=O)[*:2])N1; Heptanoyl(6-Me) = CC(C)CCCCC(=O)*; ξβ3hOrn = NCCCC(N)CC(=O)*; Dab = NCC[CH](N)C(=O)O; Dap = NC[CH](N)C(=O)O

One experiment has as its system 3D7. The experiment can be described thus: qHTS profiling for inhibitors of Plasmodium falciparum proliferation (AID 504749). Further: nearly all actives have a fitted effect of over 60% in size. Further: potency means the concentration at half of the fitted maximal effect. The note with it: P. falciparum in erythrocytes, SYBR Green DNA, 72 h; series mostly up to 28.7 µM. The essentials: (§1)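 Three-day growth assay of blood-stage parasites in erythrocytes (0.3% parasitemia, 2.5% hematocrit) at 37 C, 5% CO2, quantified by SYBR Green DNA staining after overnight detergent lysis.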
A general note: qHTS replaces the single test concentration by a dilution series.

The test system of the next experiment is AS120. The description is as above. The note with it: P. falciparum in erythrocytes, SYBR Green DNA, 72 h; series mostly up to 28.7 µM. In outline: as §1
The subject of another experiment is ATS95. The experiment is described as above. The note with it: P. falciparum in erythrocytes, SYBR Green DNA, 72 h; series mostly up to 28.7 µM. The essentials: as §1
For a further experiment, the system named is CP191. Described as above. The note with it: P. falciparum in erythrocytes, SYBR Green DNA, 72 h; series mostly up to 28.7 µM. The essentials: as §1
The next experiment concerns CP211. Described as above. The note with it: P. falciparum in erythrocytes, SYBR Green DNA, 72 h; series mostly up to 28.7 µM. The essentials: as §1
A further experiment deals with CP247. Described as above. The note with it: P. falciparum in erythrocytes, SYBR Green DNA, 72 h; series mostly up to 28.7 µM. The essentials: as §1
In another experiment the test system is CP250. The experiment is described as above. The note with it: P. falciparum in erythrocytes, SYBR Green DNA, 72 h; series mostly up to 28.7 µM. In outline: as §1
Another experiment relates to CP262. The experiment is described as above. The note with it: P. falciparum in erythrocytes, SYBR Green DNA, 72 h; series mostly up to 28.7 µM. In outline:
as §1

In the next experiment the test system is CP297. The experiment is described as above. The note with it: P. falciparum in erythrocytes, SYBR Green DNA, 72 h; series mostly up to 28.7 µM. In outline:
as §1

A further experiment relates to CP335. Described as above. The note with it: P. falciparum in erythrocytes, SYBR Green DNA, 72 h; series mostly up to 28.7 µM. In outline:
as §1

A further experiment relates to Dd2. The experiment is described as above. The note with it: P. falciparum in erythrocytes, SYBR Green DNA, 72 h; series mostly up to 28.7 µM. The essentials: as §1
Another experiment concerns ECU. The description is as above. The note with it: P. falciparum in erythrocytes, SYBR Green DNA, 72 h; series mostly up to 28.7 µM. In outline: as §1
The test system of another experiment is N140. The description is as above. The note with it: P. falciparum in erythrocytes, SYBR Green DNA, 72 h; series mostly up to 28.7 µM. In outline:
as §1

The next experiment has as its system P93_24. Described as above. The note with it: P. falciparum in erythrocytes, SYBR Green DNA, 72 h; series mostly up to 28.7 µM. In outline: as §1
A further experiment has as its system PAD. The experiment is described as above. The note with it: P. falciparum in erythrocytes, SYBR Green DNA, 72 h; series mostly up to 28.7 µM. In outline: as §1
The next experiment has as its system TAB113. The experiment is described as above. The note with it: P. falciparum in erythrocytes, SYBR Green DNA, 72 h; series mostly up to 28.7 µM. In outline:
as §1

The next experiment relates to TAB165. The experiment is described as above. The note with it: P. falciparum in erythrocytes, SYBR Green DNA, 72 h; series mostly up to 28.7 µM. The essentials: as §1
Experiment [1] has as its target Cytochrome P450 3A4 (Homo sapiens) (UniProt P08684). Description: qHTS Assay for Activators of Cytochrome P450 3A4 (AID 885). Further: nearly all actives have a fitted effect of over 65% in size. The essentials: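 Human CYP3A4 (20 nM) with Luciferin-PPXE at 25 uM (its KM) in 200 mM KPO4; 10 min compound preincubation, then NADPH regeneration and 60 min reaction at RT. Luciferin read by luminescence; normalized to 57 uM ketoconazole full inhibition.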

Cytochrome P450 3A4 (Homo sapiens), sequence (P08684 whole entry, looked up): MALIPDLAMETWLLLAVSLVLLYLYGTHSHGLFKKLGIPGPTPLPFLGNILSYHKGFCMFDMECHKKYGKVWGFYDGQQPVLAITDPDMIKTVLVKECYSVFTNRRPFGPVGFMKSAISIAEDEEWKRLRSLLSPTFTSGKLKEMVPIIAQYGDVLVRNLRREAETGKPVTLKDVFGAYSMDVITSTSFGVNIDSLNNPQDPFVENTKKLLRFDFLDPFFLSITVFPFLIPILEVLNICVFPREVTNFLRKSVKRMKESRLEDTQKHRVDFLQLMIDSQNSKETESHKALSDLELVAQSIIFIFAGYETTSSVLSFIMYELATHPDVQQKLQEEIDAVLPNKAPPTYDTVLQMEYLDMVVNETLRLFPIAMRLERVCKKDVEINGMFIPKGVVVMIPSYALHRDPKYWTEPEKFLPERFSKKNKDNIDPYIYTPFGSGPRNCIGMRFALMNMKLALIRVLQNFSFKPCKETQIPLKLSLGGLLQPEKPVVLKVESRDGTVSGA

Take `NCCCC(N)CC(=O)NCC1NC(=O)C(CO)NC(=O)C(N)CNC(=O)C(C2CCN=C(N)N2)NC(=O)/C(=C/NC(N)=O)NC1=O` (stereo not drawn) (H-[Dap]S[Dap](ξβ3hOrn)[ΔAla(Z-3-ureido)][X1]; lactam 1-C; configuration not given here): the Potency entry in the experiment on 3D7, in the experiment on AS120, in the experiment with ATS95, with CP191, with CP211 and with CP247 was “inactive” in each case. Further, the Potency entry with CP250, with CP262, with CP297, in the experiment with CP335, in the experiment on Dd2 and in the experiment on ECU was “inactive” in each case. Besides, the Potency result in the experiment with N140, in the experiment on P93_24, in the experiment with PAD, with TAB113 and in the experiment on TAB165 was “inactive” each time.

`CCC1NC(=O)C(NC(=O)c2ncccc2O)C(C)OC(=O)C(c2ccccc2)NC(=O)C2CC(=O)CCN2C(=O)C(Cc2ccccc2)N(C)C(=O)C2CCCN2C1=O` (stereo not drawn): the Potency result with 3D7, in the experiment with ATS95, in the experiment on CP191, in the experiment with CP211, in the experiment with CP247 and in the experiment with CP250 was “inactive” throughout. Besides, the Potency entry in the experiment with CP262, with CP297, in the experiment with CP335 and with TAB113 was “inactive” throughout.

Regarding `O=C1/C(=C\c2cccs2)CCC/C1=C/c1cccs1`, the Potency result with 3D7, in the experiment with AS120, with ATS95, in the experiment on CP211, in the experiment with CP247 and in the experiment with CP250 was “inactive” each time. For the same compound, the Potency result with CP262, with CP297, in the experiment with Dd2, in the experiment with ECU, with N140 and in the experiment on P93_24 was “inactive” in each case. Further, the Potency result in the experiment with PAD, with TAB113 and with TAB165 was “inactive” each time.

Consider `O=C(OCC1OC(OC(=O)c2cc(O)c(O)c(OC(=O)c3cc(O)c(O)c(O)c3)c2)[C@@H](OC(=O)c2cc(O)c(O)c(OC(=O)c3cc(O)c(O)c(O)c3)c2)C(OC(=O)c2cc(O)c(O)c(OC(=O)c3cc(O)c(O)c(O)c3)c2)C1OC(=O)c1cc(O)c(O)c(OC(=O)c2cc(O)c(O)c(O)c2)c1)c1cc(O)c(O)c(OC(=O)c2cc(O)c(O)c(O)c2)c1` (stereo partly drawn), for which, in experiment [1], the Potency result is “inactive”. For the same compound, the Potency with 3D7 was 2000 nM (active); with AS120 it was 2510 nM (active); in the experiment on ATS95 it was 2820 nM (active); with CP191, 2820 nM (active); with CP211, 4780 nM (active); in the experiment with CP247, 2820 nM (active). The Potency in the experiment on CP250 is 2240 nM (active); in the experiment on CP262, 4260 nM (active); with CP297, 3790 nM (active); with CP335, 1690 nM (active); in the experiment with Dd2 it was 2240 nM (active); in the experiment on ECU, 2240 nM (active). Further, the Potency is 2240 nM (active) with N140; 2510 nM (active) with P93_24; 3550 nM (active) with PAD; 2240 nM (active) in the experiment with TAB113; 2000 nM (active) in the experiment on TAB165.

As for `CC(C)C[C@H](NC(=O)[C@@H](Cc1c[nH]c2ccccc12)NC(=O)[C@@H](Cc1ccc(O)cc1)NC(=O)[C@@H](CO)NC(=O)[C@@H](Cc1c[nH]c2ccccc12)NC(=O)C(Cc1cnc[nH]1)NC(=O)C1CCC(=O)N1)C(=O)N[C@@H](CCCN=C(N)N)C(=O)N1CCC[C@@H]1C(=O)NCC(N)=O` (stereo partly drawn), the Potency result in the experiment with 3D7, with AS120, in the experiment with ATS95, in the experiment with CP191, in the experiment with CP211 and in the experiment with CP247 was “inactive” throughout. The Potency entry in the experiment on CP250, with CP262, with CP297, in the experiment on CP335, with Dd2 and in the experiment with ECU was “inactive” each time. For the same compound, the Potency entry in the experiment on N140, with P93_24, in the experiment on PAD, in the experiment on TAB113 and with TAB165 was “inactive” throughout.

Regarding `CCC(C)C1NC(=O)C(CCNCS(=O)(=O)O)NC(=O)C(NC(=O)C(CCNCS(=O)(=O)O)NC(=O)C(NC(=O)C(CCNCS(=O)(=O)O)NC(=O)CCCCC(C)C)C(C)O)CCNC(=O)C(C(C)O)NC(=O)C(CCNCS(=O)(=O)O)NC(=O)C(CCNCS(=O)(=O)O)NC(=O)C(C(C)CC)NC1=O` (stereo not drawn) ({Heptanoyl(6-Me)}-[ξDab(CH2SO3H)]T[ξDab(CH2SO3H)][Dab][ξDab(CH2SO3H)]II[ξDab(CH2SO3H)][ξDab(CH2SO3H)]T; lactam 4-C; configuration not given here), the Potency result with 3D7, in the experiment with AS120, with ATS95, with CP191, in the experiment on CP211 and with CP247 was “inactive” each time. The Potency entry in the experiment on CP262, with CP297, with CP335, in the experiment with Dd2, with ECU and in the experiment with N140 was “inactive” each time. Further, the Potency entry in the experiment on P93_24, in the experiment on PAD, in the experiment with TAB113 and in the experiment with TAB165 was “inactive” in each case.

For `CC1(C)C(/C=C/C=C/C=C/C=C2\N(CCCCS(=O)(=O)O)c3ccc4ccccc4c3C2(C)C)=[N+](CCCCS(=O)(=O)[O-])c2ccc3ccccc3c21`, the Potency result in the experiment on AS120, in the experiment on ATS95, with CP191, with CP211, in the experiment with CP247 and with CP250 was “inactive” in each case. For the same compound, the Potency result with CP262, in the experiment on CP297, in the experiment on Dd2, with ECU, with N140 and in the experiment with P93_24 was “inactive” each time. Also, the Potency entry with PAD, with TAB113 and with TAB165 was “inactive” each time.
